From PubChem BioAssay AID1159580 (chemical genetic matrix, 2015)
“And” between values parts separate entries of the source, which are not always exact repeats. Equal entries are not always repeated. Out of some 5,500 compounds screened, about 2,000 (36%) were called active. Roughly 18% stayed inconclusive and do not appear here. Cut-off read from the data, not from the text of the source: active = normalized growth mostly below about 0.91 (no sharp cut-off); inconclusive = no clear call, values can overlap the other calls; inactive = mostly above about 0.92. This is one part of the list.

Test: chemical genetic growth profiling, strain panel (AID 1159580);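 note: tested at 20 µM; growth read once vehicle control cultures reached saturation at 30 °C; 1 = growth at the plate median or of vehicle wells; lower values mean less growth of the strain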
Conditions: growth OD

Measured: normalized growth

COc1cc2c(cc1OC)-c1cc3ccc(OC)c(OC)c3c[n+]1CC2
inactive: S. cerevisiae deletion strains, locus YJR075W, strain HOC1, stronger effect = lower value 0.985 and 1.03 | S. cerevisiae deletion strains, locus YKL009W, strain mrt4, stronger effect = lower value 0.972 and 0.995 | S. cerevisiae deletion strains, locus YKL068W, stronger effect = lower value 0.996 and 1.01 | S. cerevisiae deletion strains, locus YKL085W, strain MDH1 (second series), stronger effect = lower value 0.995 and 0.999 | S. cerevisiae deletion strains, locus YKL085W, strain MDH1, stronger effect = lower value 0.995 and 0.999 | S. cerevisiae deletion strains, locus YKL160W, strain elf1, stronger effect = lower value 0.982 | S. cerevisiae deletion strains, locus YKL190W, strain CNB1, stronger effect = lower value 0.995 and 1.02 | S. cerevisiae deletion strains, locus YKR001C, strain vps1, stronger effect = lower value 0.971 and 1.02 | S. cerevisiae deletion strains, locus YKR026C, strain gcn3, stronger effect = lower value 0.966 | S. cerevisiae deletion strains, locus YKR091W, strain srl3, stronger effect = lower value 0.984 | S. cerevisiae deletion strains, locus YLL001W, strain dnm1, stronger effect = lower value 0.972 | S. cerevisiae deletion strains, locus YLL026W, stronger effect = lower value 0.983 | S. cerevisiae deletion strains, locus YLL041C, strain sdh2, stronger effect = lower value 0.984 | S. cerevisiae deletion strains, locus YLR027C, strain aat2, stronger effect = lower value 0.978 | S. cerevisiae deletion strains, locus YLR039C, strain RIC1, stronger effect = lower value 1 and 0.981 | S. cerevisiae deletion strains, locus YLR058C, strain SHM2, stronger effect = lower value 0.985 and 1.02 | S. cerevisiae deletion strains, locus YLR102C, strain apc9, stronger effect = lower value 0.986 and 1.02 | S. cerevisiae deletion strains, locus YLR113W, strain HOG1, stronger effect = lower value 1.03 | S. cerevisiae deletion strains, locus YLR221C, strain rsa3, stronger effect = lower value 1.01 | S. cerevisiae deletion strains, locus YLR258W, strain gsy2, stronger effect = lower value 1 | S. cerevisiae deletion strains, locus YLR262C, strain YPT6 (second series), stronger effect = lower value 0.969 | S. cerevisiae deletion strains, locus YLR262C, strain YPT6, stronger effect = lower value 1.02 and 0.979 | S. cerevisiae deletion strains, locus YLR268W, strain sec22, stronger effect = lower value 1.01 and 1.04 | S. cerevisiae deletion strains, locus YLR320W, strain mms22, stronger effect = lower value 0.997 | S. cerevisiae deletion strains, locus YLR330W, strain CHS5, stronger effect = lower value 0.991 and 1.01 | S. cerevisiae deletion strains, locus YLR342W, strain FKS1 (second series), stronger effect = lower value 0.978 and 0.987 | S. cerevisiae deletion strains, locus YLR342W, strain FKS1, stronger effect = lower value 0.995 | S. cerevisiae deletion strains, locus YLR357W, strain rsc2, stronger effect = lower value 0.984 | S. cerevisiae deletion strains, locus YLR370C, strain arc18, stronger effect = lower value 0.975 | S. cerevisiae deletion strains, locus YLR371W, strain rom2, stronger effect = lower value 0.978 and 1.01 | S. cerevisiae deletion strains, locus YLR384C, strain iki3, stronger effect = lower value 0.969 | S. cerevisiae deletion strains, locus YLR418C, strain cdc73, stronger effect = lower value 0.994 and 1 | S. cerevisiae deletion strains, locus YML016C, strain PPZ1, stronger effect = lower value 0.982 and 1.01 | S. cerevisiae deletion strains, locus YML032C, strain rad52, stronger effect = lower value 0.972 and 0.998 | S. cerevisiae deletion strains, locus YML120C, strain ndi1, stronger effect = lower value 0.987 | S. cerevisiae deletion strains, locus YML124C, strain tub3, stronger effect = lower value 0.993 and 1.02 | S. cerevisiae deletion strains, locus YMR058W, strain fet3, stronger effect = lower value 0.978 | S. cerevisiae deletion strains, locus YMR078C, strain ctf18, stronger effect = lower value 0.979 and 1.01 | S. cerevisiae deletion strains, locus YMR125W, strain sto1, stronger effect = lower value 0.958 | S. cerevisiae deletion strains, locus YMR129W, stronger effect = lower value 0.985 | S. cerevisiae deletion strains, locus YMR205C, strain PFK2, stronger effect = lower value 0.955 | S. cerevisiae deletion strains, locus YMR223W, strain ubp8, stronger effect = lower value 0.977 and 1.01 | S. cerevisiae deletion strains, locus YMR231W, strain pep5, stronger effect = lower value 1 | S. cerevisiae deletion strains, locus YMR263W, strain SAP30, stronger effect = lower value 0.998 | S. cerevisiae deletion strains, locus YMR307W, strain GAS1, stronger effect = lower value 0.984 and 1.03 | S. cerevisiae deletion strains, locus YNL067W, strain RPL9B, stronger effect = lower value 0.998 and 1.05 | S. cerevisiae deletion strains, locus YNL071W, strain lat1, stronger effect = lower value 0.994 | S. cerevisiae deletion strains, locus YNL128W, strain TEP1, stronger effect = lower value 0.999 | S. cerevisiae deletion strains, locus YNL153C, strain GIM3, stronger effect = lower value 1.01 | S. cerevisiae deletion strains, locus YNL183C, strain NPR1, stronger effect = lower value 0.978 | S. cerevisiae deletion strains, locus YNL209W, strain ssb2, stronger effect = lower value 0.977 | S. cerevisiae deletion strains, locus YNL233W, strain BNI4, stronger effect = lower value 0.981 and 1.03 | S. cerevisiae deletion strains, locus YNL248C, strain rpa49, stronger effect = lower value 0.982 | S. cerevisiae deletion strains, locus YNL250W, strain rad50, stronger effect = lower value 0.989 and 1.02 | S. cerevisiae deletion strains, locus YNL271C, strain bni1, stronger effect = lower value 0.986 and 1.01 | S. cerevisiae deletion strains, locus YNL298W, strain CLA4, stronger effect = lower value 0.995 and 1.02 | S. cerevisiae deletion strains, locus YNL307C, strain MCK1, stronger effect = lower value 0.986 and 1.02 | S. cerevisiae deletion strains, locus YNL322C, strain KRE1 (second series), stronger effect = lower value 0.97 | S. cerevisiae deletion strains, locus YNL322C, strain KRE1, stronger effect = lower value 0.987 and 1.01 | S. cerevisiae deletion strains, locus YNR049C, strain mso1, stronger effect = lower value 0.98 | S. cerevisiae deletion strains, locus YNR052C, strain pop2, stronger effect = lower value 0.995 and 1.02 | S. cerevisiae deletion strains, locus YOL006C, strain TOP1, stronger effect = lower value 1.01 | S. cerevisiae deletion strains, locus YOL012C, strain htz1 0.984 and 1.9 | S. cerevisiae deletion strains, locus YOL147C, strain pex11, stronger effect = lower value 0.991 and 1.01 | S. cerevisiae deletion strains, locus YOR001W, strain rrp6, stronger effect = lower value 0.968 | S. cerevisiae deletion strains, locus YOR061W, strain CKA2, stronger effect = lower value 0.99 and 1 | S. cerevisiae deletion strains, locus YOR069W, strain VPS5, stronger effect = lower value 0.992 and 1.01 | S. cerevisiae deletion strains, locus YOR070C, strain gyp1, stronger effect = lower value 0.986 | S. cerevisiae deletion strains, locus YOR080W, strain dia2, stronger effect = lower value 0.984 | S. cerevisiae deletion strains, locus YOR083W, strain WHI5, stronger effect = lower value 0.999 | S. cerevisiae deletion strains, locus YOR106W, strain vam3, stronger effect = lower value 0.961 | S. cerevisiae deletion strains, locus YOR136W, strain idh2, stronger effect = lower value 0.989 and 1.02 | S. cerevisiae deletion strains, locus YOR144C, strain elg1, stronger effect = lower value 0.989 and 1.01 | S. cerevisiae deletion strains, locus YOR184W, strain ser1, stronger effect = lower value 0.984 and 1 | S. cerevisiae deletion strains, locus YOR231W, strain MKK1, stronger effect = lower value 1.01 | S. cerevisiae deletion strains, locus YOR265W, strain rbl2, stronger effect = lower value 0.973 | S. cerevisiae deletion strains, locus YOR270C, strain vph1, stronger effect = lower value 0.97 | S. cerevisiae deletion strains, locus YOR290C, strain snf2, stronger effect = lower value 0.98 | S. cerevisiae deletion strains, locus YOR316C, strain cot1, stronger effect = lower value 0.986 and 1.01 | S. cerevisiae deletion strains, locus YPL051W, strain arl3, stronger effect = lower value 0.991 | S. cerevisiae deletion strains, locus YPL055C, strain LGE1, stronger effect = lower value 1.03 and 1.02 | S. cerevisiae deletion strains, locus YPL078C, strain atp4, stronger effect = lower value 0.986 | S. cerevisiae deletion strains, locus YPL106C, strain sse1, stronger effect = lower value 0.971 | S. cerevisiae deletion strains, locus YPL240C, strain hsp82, stronger effect = lower value 0.969 | S. cerevisiae deletion strains, locus YPL241C, strain CIN2, stronger effect = lower value 0.995 and 1 | S. cerevisiae deletion strains, locus YPL256C, strain CLN2, stronger effect = lower value 1.03 | S. cerevisiae deletion strains, locus YPR119W, strain clb2, stronger effect = lower value 0.985 and 1.01 | S. cerevisiae deletion strains, locus YPR141C, strain kar3, stronger effect = lower value 0.981 and 1.02 | S. cerevisiae deletion strains, locus YPR163C, strain tif3, stronger effect = lower value 0.992 and 1.03 | S. cerevisiae deletion strains, locus YPR167C, strain met16, stronger effect = lower value 0.983 and 1.01 | S. cerevisiae deletion strains, strain wtn01, stronger effect = lower value 0.972 and 1.03 | S. cerevisiae strains, strain wild type, stronger effect = lower value 0.987
